{"source": "PubChem BioAssay AID1159580", "about": "(chemical genetic matrix, 2015)", "experiment": "chemical genetic growth profiling, strain panel (AID 1159580);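 further: tested at 20 µM; growth read once vehicle control cultures reached saturation at 30 °C; 1 = growth at the plate median or of vehicle wells; lower values mean less growth of the strain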", "conditions": "growth OD", "key": {"[1]": {"conditions": "S. cerevisiae deletion strains, locus YAL013W, strain DEP1, hits give low values"}, "[2]": {"conditions": "S. cerevisiae deletion strains, locus YBR229C, strain ROT2, hits give low values"}, "[3]": {"conditions": "S. cerevisiae deletion strains, locus YDL101C, strain DUN1, hits give low values"}, "[4]": {"conditions": "S. cerevisiae deletion strains, locus YDL134C, strain PPH21, hits give low values"}, "[5]": {"conditions": "S. cerevisiae deletion strains, locus YDR150W, strain NUM1, hits give low values"}, "[6]": {"conditions": "S. cerevisiae deletion strains, locus YEL061C, strain CIN8, hits give low values"}, "[7]": {"conditions": "S. cerevisiae deletion strains, locus YGR078C, strain PAC10, hits give low values"}, "[8]": {"conditions": "S. cerevisiae deletion strains, locus YHR030C, strain SLT2, hits give low values"}, "[9]": {"conditions": "S. cerevisiae deletion strains, locus YHR087W, strain rtc3, hits give low values"}, "[10]": {"conditions": "S. cerevisiae deletion strains, locus YJR043C, strain POL32, hits give low values"}, "[11]": {"conditions": "S. cerevisiae deletion strains, locus YJR075W, strain HOC1, hits give low values"}, "[12]": {"conditions": "S. cerevisiae deletion strains, locus YLR039C, strain RIC1, hits give low values"}, "[13]": {"conditions": "S. cerevisiae deletion strains, locus YLR058C, strain SHM2 (second series), hits give low values"}, "[14]": {"conditions": "S. cerevisiae deletion strains, locus YLR085C, strain ARP6, hits give low values"}, "[15]": {"conditions": "S. cerevisiae deletion strains, locus YLR262C, strain YPT6, hits give low values"}, "[16]": {"conditions": "S. cerevisiae deletion strains, locus YML094W, strain GIM5, hits give low values"}, "[17]": {"conditions": "S. cerevisiae deletion strains, locus YMR219W, strain ESC1, hits give low values"}, "[18]": {"conditions": "S. cerevisiae deletion strains, locus YMR263W, strain SAP30, hits give low values"}, "[19]": {"conditions": "S. cerevisiae deletion strains, locus YNL128W, strain TEP1, hits give low values"}, "[20]": {"conditions": "S. cerevisiae deletion strains, locus YNL153C, strain GIM3, hits give low values"}, "[21]": {"conditions": "S. cerevisiae deletion strains, locus YNL298W, strain CLA4 (second series), hits give low values"}, "[22]": {"conditions": "S. cerevisiae deletion strains, locus YNL322C, strain KRE1, hits give low values"}, "[23]": {"conditions": "S. cerevisiae deletion strains, locus YNR030W, strain Alg12, hits give low values"}, "[24]": {"conditions": "S. cerevisiae deletion strains, locus YPL055C, strain LGE1, hits give low values"}, "[25]": {"conditions": "S. cerevisiae deletion strains, locus YPL241C, strain CIN2, hits give low values"}, "[26]": {"conditions": "S. cerevisiae deletion strains, locus YPR135W, strain CTF4, hits give low values"}, "[27]": {"conditions": "S. cerevisiae deletion strains, locus YJL187C, strain SWE1, hits give low values"}}, "note": "Screen size: about 5,500 compounds; about 2,000 (36%) were called active. Inconclusive results (about 18%) are left out. This is one part of the list. Unmarked numbers belong to inactive results. No stated cut-off is given here; in the data, active means normalized growth mostly below about 0.91 (no sharp cut-off); inconclusive means no clear call, values can overlap the other calls; inactive means mostly above about 0.92."}
{"molecule": "O=S(=O)(CCN1CCOCC1)c1ccc(Cl)cc1", "values": [{"measurement": "normalized growth", "setting": "[1]", "result": 0.995}, {"measurement": "normalized growth", "setting": "[2]", "result": 0.982}, {"measurement": "normalized growth", "setting": "[3]", "result": 0.967}, {"measurement": "normalized growth", "setting": "[4]", "result": 0.993}, {"measurement": "normalized growth", "setting": "[5]", "result": 1.01}, {"measurement": "normalized growth", "setting": "[6]", "result": 0.993}, {"measurement": "normalized growth", "setting": "[7]", "result": 0.983}, {"measurement": "normalized growth", "setting": "[8]", "result": 1.06}, {"measurement": "normalized growth", "setting": "[9]", "result": 0.982}, {"measurement": "normalized growth", "setting": "[10]", "result": 1}, {"measurement": "normalized growth", "setting": "[11]", "result": 0.998}, {"measurement": "normalized growth", "setting": "[12]", "result": 1}, {"measurement": "normalized growth", "setting": "[13]", "result": 0.963}, {"measurement": "normalized growth", "setting": "[14]", "result": 0.974}, {"measurement": "normalized growth", "setting": "[15]", "result": 1.07}, {"measurement": "normalized growth", "setting": "[16]", "result": 0.982}, {"measurement": "normalized growth", "setting": "[17]", "result": 0.982}, {"measurement": "normalized growth", "setting": "[18]", "result": 0.99}, {"measurement": "normalized growth", "setting": "[19]", "result": 0.987}, {"measurement": "normalized growth", "setting": "[20]", "result": 1.01}, {"measurement": "normalized growth", "setting": "[21]", "result": 0.996}, {"measurement": "normalized growth", "setting": "[22]", "result": 0.985}, {"measurement": "normalized growth", "setting": "[23]", "result": 0.987}, {"measurement": "normalized growth", "setting": "[24]", "result": 0.982}, {"measurement": "normalized growth", "setting": "[25]", "result": 0.986}, {"measurement": "normalized growth", "setting": "[26]", "result": 1.15}, {"measurement": "normalized growth", "setting": "S. cerevisiae strains, strain wild type, hits give low values", "result": 0.976}]}
{"molecule": "O=C(O/N=C\\c1ccc2c(c1)OCO2)c1ccccc1Br", "values": [{"measurement": "normalized growth", "setting": "[1]", "result": "0.907 (active)"}, {"measurement": "normalized growth", "setting": "[2]", "result": 0.949}, {"measurement": "normalized growth", "setting": "[3]", "result": 0.961}, {"measurement": "normalized growth", "setting": "[4]", "result": "0.827 (active)"}, {"measurement": "normalized growth", "setting": "[5]", "result": 0.872}, {"measurement": "normalized growth", "setting": "[6]", "result": "0.844 (active)"}, {"measurement": "normalized growth", "setting": "[7]", "result": "0.927 (active)"}, {"measurement": "normalized growth", "setting": "[8]", "result": "0.315 (active)"}, {"measurement": "normalized growth", "setting": "[9]", "result": 0.928}, {"measurement": "normalized growth", "setting": "[27]", "result": 0.964}, {"measurement": "normalized growth", "setting": "[10]", "result": 0.926}, {"measurement": "normalized growth", "setting": "[11]", "result": 0.935}, {"measurement": "normalized growth", "setting": "[12]", "result": "0.491 (active)"}, {"measurement": "normalized growth", "setting": "[13]", "result": 0.973}, {"measurement": "normalized growth", "setting": "[14]", "result": "0.465 (active)"}, {"measurement": "normalized growth", "setting": "[15]", "result": "0.577 (active)"}, {"measurement": "normalized growth", "setting": "[16]", "result": "0.815 (active)"}, {"measurement": "normalized growth", "setting": "[17]", "result": 0.959}, {"measurement": "normalized growth", "setting": "[18]", "result": "0.892 (active)"}, {"measurement": "normalized growth", "setting": "[20]", "result": 0.959}, {"measurement": "normalized growth", "setting": "[21]", "result": "0.826 (active)"}, {"measurement": "normalized growth", "setting": "[22]", "result": 0.95}, {"measurement": "normalized growth", "setting": "[23]", "result": "0.857 (active)"}, {"measurement": "normalized growth", "setting": "[24]", "result": "0.728 (active)"}, {"measurement": "normalized growth", "setting": "[25]", "result": "0.834 (active)"}, {"measurement": "normalized growth", "setting": "[26]", "result": "0.591 (active)"}]}
{"molecule": "O=C(O)c1ccc(N=Cc2ccc3c(c2)OCO3)cc1", "values": [{"measurement": "normalized growth", "setting": "[1]", "result": 1}, {"measurement": "normalized growth", "setting": "[2]", "result": 0.991}, {"measurement": "normalized growth", "setting": "[3]", "result": 0.983}, {"measurement": "normalized growth", "setting": "[5]", "result": 0.879}, {"measurement": "normalized growth", "setting": "[6]", "result": 1.01}, {"measurement": "normalized growth", "setting": "[7]", "result": 0.994}, {"measurement": "normalized growth", "setting": "[8]", "result": 0.999}, {"measurement": "normalized growth", "setting": "[9]", "result": 1}, {"measurement": "normalized growth", "setting": "[27]", "result": 0.985}, {"measurement": "normalized growth", "setting": "[10]", "result": 0.997}, {"measurement": "normalized growth", "setting": "[11]", "result": 0.979}, {"measurement": "normalized growth", "setting": "S. cerevisiae deletion strains, locus YKL190W, strain CNB1, hits give low values", "result": 1}, {"measurement": "normalized growth", "setting": "[12]", "result": 0.991}, {"measurement": "normalized growth", "setting": "[13]", "result": 0.99}, {"measurement": "normalized growth", "setting": "[14]", "result": 1.05}, {"measurement": "normalized growth", "setting": "[15]", "result": 0.998}, {"measurement": "normalized growth", "setting": "[16]", "result": 1}, {"measurement": "normalized growth", "setting": "[17]", "result": 0.988}, {"measurement": "normalized growth", "setting": "S. cerevisiae deletion strains, locus YMR307W, strain GAS1, hits give low values", "result": 1.02}, {"measurement": "normalized growth", "setting": "[19]", "result": 1.04}, {"measurement": "normalized growth", "setting": "[20]", "result": 0.98}, {"measurement": "normalized growth", "setting": "[21]", "result": 1.04}, {"measurement": "normalized growth", "setting": "[22]", "result": 0.991}, {"measurement": "normalized growth", "setting": "[23]", "result": 1.01}, {"measurement": "normalized growth", "setting": "S. cerevisiae deletion strains, locus YOL006C, strain TOP1, hits give low values", "result": 1.04}, {"measurement": "normalized growth", "setting": "[24]", "result": 0.984}, {"measurement": "normalized growth", "setting": "[25]", "result": 0.992}, {"measurement": "normalized growth", "setting": "[26]", "result": 0.997}]}
